# Sampled rows, rich in hits. Any-hit rate of the full collection: about 3.1%.
# FBA Mtb inh: inhibits M. tuberculosis FBA enzyme; hit rate 2.3% among 360,000; inhibition, % at 1 µM; P9WQA3; purified M. tuberculosis FBA, fluorescence read-out; AID 588726;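 note: 0% = vehicle and 100% = reference inhibitor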
# Target sequence (P9WQA3 whole entry, looked up): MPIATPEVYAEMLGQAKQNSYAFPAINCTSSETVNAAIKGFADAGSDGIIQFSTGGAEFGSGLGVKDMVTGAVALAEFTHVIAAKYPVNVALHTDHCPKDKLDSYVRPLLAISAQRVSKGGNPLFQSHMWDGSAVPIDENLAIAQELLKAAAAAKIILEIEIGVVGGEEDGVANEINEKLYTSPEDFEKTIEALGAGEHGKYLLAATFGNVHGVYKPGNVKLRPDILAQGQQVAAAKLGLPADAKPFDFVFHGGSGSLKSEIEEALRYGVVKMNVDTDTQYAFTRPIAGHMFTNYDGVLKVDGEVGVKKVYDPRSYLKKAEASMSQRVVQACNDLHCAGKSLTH
# 3CLpro inhibitor: SARS-CoV 3CLpro protease inhibition | P0C6X7 | recombinant SARS-CoV 3CLpro, quenched FRET peptide cleavage | inhibition, % at 6 µM | hit rate 0.14% among 290,000 | AID 1706; in the data active = inhibition above about 12%
# FadD28 binding: blocks FadD28 binding to the bisubstrate probe; hit rate 0.22% among 360,000; inhibition, % at 12.5 µM; fluorescence polarization; in the data active = inhibition above about 8.5%, passing the limit was not always enough
# Mtb BioA inh: blocks M. tuberculosis BioA enzyme activity | purified M. tuberculosis BioA enzyme, plate reader | inhibition, % at 9.99 µM | hit rate 0.096% among 360,000 | AID 602481; in the data active = inhibition above about 40%
# GDH-TPI counter-1: GDH-TPI coupled enzyme inhibition counter-screen; inhibition, % at 4.8 µM; hit rate 1.2% among 360,000; GDH-TPI coupled enzyme counterscreen, NADH absorbance; in the data active = inhibition above about 30%;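 note: 0% = DMSO wells and 100% = wells lacking the enzyme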
# Mtb FBA confirm: confirmation of M. tuberculosis fructose-bisphosphate aldolase inhibitors. shares compounds with FBA Mtb inh. purified M. tuberculosis FBA, fluorescence read-out. inhibition, % at 1 µM. hit rate 78% among 5,600;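 note: 0% = vehicle wells and 100% = reference inhibitor wells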
# GDH-TPI counter-2: inhibits GDH-TPI coupling enzymes, flagging Mtb FBA hits | shares compounds with FBA Mtb inh | GDH-TPI coupled enzyme counterscreen, fluorescence | inhibition, % at 1 µM | hit rate 81% among 5,600; in the data active = inhibition above about 10%
# GDH-TPI dose: GDH-TPI dose response counter-screen for Mtb FBA; shares compounds with FBA Mtb inh; GDH-TPI coupled enzyme assay, fluorescence, artifact counterscreen; IC50, µM; hit rate 79% among 170; AID 652145; call rule not given here
# Starred values were filed as active, the others as inactive; x = no result shown; + = active, no number. Cut-off read from the data, not from the text of the source, unless noted: active = inhibition above about 27%; inactive = the rest.
SMILES,FBA Mtb inh,3CLpro inhibitor,FadD28 binding,Mtb BioA inh,GDH-TPI counter-1,Mtb FBA confirm,GDH-TPI counter-2,others
CC(=O)NC(=O)c1ccc(-c2ccc(Cl)cc2)o1,78*,-2,-2,-2,21,46*,56*,
COc1ccc(NC(=O)O[C@@H](c2ccc(OC)c(O)c2)[C@H](CCO)OC)cc1,x,x,x,-1,x,x,x,
Cc1ccc(S(=O)(=O)c2cc3c(=O)n4ccccc4nc3n(Cc3ccco3)c2=N)cc1,87*,-3,-4,-3,35*,+,+,
CNC(=O)C[C@H]1CC[C@@H]2[C@H](COc3ccc(NC(=O)C4CC4)cc3C(=O)N2C)O1,x,x,x,1,x,x,x,
Cc1ccc(NC(=O)CC(C)S(=O)(=O)c2ccc3c(c2)NC(=O)CO3)c(Cl)c1 (stereo not given),71*,2,-2,2,0,+,+,
CCC(=O)Nc1ccc2c(c1)OC[C@@H](C)N(Cc1ccncc1)C[C@@H](C)[C@H](OC)CN(C)C2=O,x,x,x,-4,x,x,x,
CCOC(=O)Cc1c(C)nc2c(-c3cccc(Br)c3)c[nH]n2c1=O,41*,6,-1,5,6,21,21*,
COc1ccc2nc(/C=N/NC(=O)CCCCCNC(=O)OC(C)(C)C)ccc2c1,63*,-2,-2,x,33*,95*,86*,
CCOc1c2ccc(C(=O)N[C@H](C)C3CCCCC3)cc2nn1CCOC,106*,3,-1,-1,17,78*,68*,
CCCCc1cc(=O)oc2cc(OCC(=O)NC3CCN(Cc4ccccc4)CC3)ccc12,1,1,-1,-1,11,x,x,
O=C(N/N=C/c1cccnc1)c1cc(-c2cccs2)nc2ccccc12,56*,4,-7,9,16,51*,50*,
S=C(c1ccc(OCc2ccccc2)cc1)N1CCCC1,30*,0,-2,6,10,12,0,GDH-TPI dose=>10
COC(=O)c1ccc(/C=C/c2ccc3cccc(OC)c3n2)cc1,60*,1,-2,x,37*,+,+,
N#CCSc1n[nH]c2nc3c(c(=O)n12)C1(CCCC1)Cc1ccccc1-3,66*,2,0,0,-6,115*,83*,
CNC[C@@H]1OCCCC[C@H](C)Oc2ccc(NS(=O)(=O)c3ccc(C)cc3)cc2C(=O)N([C@H](C)CO)C[C@H]1C,x,x,x,-6,x,x,x,
Cc1ccc(-n2c(C)cc(/C=N/NC(=O)c3ccc(CN4CCOCC4)cc3)c2C)cc1,1,1,-2,-1,21,x,x,
Nc1nc(-c2ccc(Cl)cc2)cc(C(F)(F)F)n1,3,-1,-4,1,-5,x,x,
COc1cc(NS(=O)(=O)c2ccc(N/C=C\C(=O)c3ccc(C)cc3)cc2)nc(OC)n1,30*,5,0,-1,26,36*,22*,
CSc1scc2c1-c1nc(SCC(=O)C(C)(C)C)ncc1CC2,30*,5,-5,x,-5,67*,48*,
Cc1noc(C)c1NC(=O)Nc1cccc2c1O[C@H](CN(C)Cc1ccc(C(=O)O)cc1)[C@H](C)CN([C@@H](C)CO)C2=O,x,x,x,-1,x,x,x,
COc1ccc(/C=C2\SC(=O)N(CC(=O)Nc3ccc(O)cc3)C2=O)cc1OC,1,-1,1,-3,23,x,x,
CCOC(=O)CNc1c(-c2ccc(O)cc2)nc2ccccn12,40*,0,0,2,14,3,-1,
CCOCCCNC(=O)CS(=O)(=O)Cc1nc(-c2cccc(OC)c2)oc1C,3,-3,1,-1,-1,x,x,
Cc1cc2[nH]c(=O)c(=O)[nH]c2cc1S(=O)(=O)NCc1ccccc1,33*,-1,-5,2,7,72*,65*,
CCN(C(=O)COC(=O)c1nccnc1N)c1cccc2ccccc12,63*,x,-2,0,7,109*,80*,
SMILES,FBA Mtb inh,3CLpro inhibitor,FadD28 binding,Mtb BioA inh,GDH-TPI counter-1,Mtb FBA confirm,GDH-TPI counter-2,others
CSc1nc(SCC(=O)NC(c2ccccc2)c2ccccc2)c2c3c(sc2n1)CN(C)CC3,14,-3,-3,0,13,x,x,
C[C@@H]1CN([C@@H](C)CO)C(=O)c2cc(C#CC3CC3)cnc2O[C@H]1CN(C)C(=O)c1ccc(F)cc1,x,x,x,8,x,x,x,
O=C(C1CCCC1)N1CCCCN2[C@H](CO)[C@@H](c3ccc(-c4cccc(F)c4)cc3)[C@H]2C1,x,x,x,1,x,x,x,
CNC[C@H]1Oc2ccc(NC(=O)Nc3ccc4c(c3)OCO4)cc2C(=O)N([C@@H](C)CO)C[C@H]1C,x,x,x,2,x,x,x,
OCc1ccc(-c2nn(Cc3ccccc3)c3ccccc23)o1,58*,x,-3,3,18,82*,67*,
O=C(NCCc1ccccc1)c1ccc2[nH]c(=O)c(=O)[nH]c2c1,33*,-7,-4,0,0,32*,19*,
O=C(CSc1nc2ccccc2o1)c1cc2ccccc2oc1=O,55*,-4,-3,0,12,11,2,GDH-TPI dose=>10
C[C@@H]1CCCCO[C@H](CN(C)S(=O)(=O)c2ccc(Cl)cc2)[C@@H](C)CN([C@@H](C)CO)C(=O)c2cc(NC(=O)c3ccncc3)ccc2O1,x,x,x,2,x,x,x,
Cc1ccc2nc(-c3ccccc3)cn2c1,37*,-3,-4,-2,-5,99*,88*,
O=C(Nc1cccc(-c2cnc3ccccc3n2)c1)c1ccco1,0,0,-2,x,20,x,x,
CNC[C@@H]1Oc2cc(-c3cncnc3)ccc2S(=O)(=O)N([C@H](C)CO)C[C@H]1C,x,x,x,0,x,x,x,
CCCCc1c(C)c(C#N)c2[nH]c3ccccc3n2c1=O,77*,5,-2,-1,10,-4,-5,
CC1=Nc2ccc(C)c3nc(C)cc(c23)N1c1ccc(C)cc1,30*,1,3,6,-7,60*,38*,
CCCC(=O)Nc1ccc2c(c1)C(=O)NC2=O,33*,-4,-3,-1,1,115*,88*,
COC(=O)Nc1nnc(-c2ccccc2OC)s1,67*,-1,-3,x,3,11,-3,GDH-TPI dose=3.2*
Cc1ccc2nc3c(cc(C(=O)NCCN4CCOCC4)c(=N)n3CCCN3CCOCC3)c(=O)n2c1,78*,-4,-2,-1,5,61*,42*,
Cc1ccc(NC(=O)c2sc3nc(N4CCOCC4)c4c(c3c2N)CCCC4)cc1,7,x,-1,0,12,x,x,
CCN(c1cccc(C)c1)S(=O)(=O)c1ccc2c(c1)oc(=O)n2C,79*,-6,0,7,2,49*,46*,
CO[C@H]1CN(C)C(=O)c2ccc(NC(C)=O)cc2OC[C@@H](C)N(C(=O)c2cccnc2)C[C@@H]1C,x,x,x,-3,x,x,x,

# High-throughput results (PubChem BioAssay)
